# Results from PubChem BioAssay.
# Several values for one entry are separate records, joined by “and”; a condition that tells them apart may be missing. Equal values may be shown once. Results filed as inconclusive are left out. For part of these data: Measured potencies and affinities stand elsewhere. Activity calls are given as the source filed them. Rule as the data show it, unless noted: active = inhibition above about 80%; inactive = the rest.
# Legend:
# [1] = target: Mitogen-activated protein kinase 7 (Homo sapiens) (UniProt Q13164); test: Gal4-ERK5 driven luciferase induction – cell-based, HTS, primary screen (AID 1508626;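 active = luciferase signal above three times the same-plate solvent-only control wells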;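 also: luciferase driven by Gal4-ERK5 fusion binding five Gal4 sites before minimal TATA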); conditions: HeLa Gal4-ERK5 transactivation, 18 h, at 5 µM, stronger effect = higher value
# [2] = blockers of polyQ-driven CASP3 activation – cell-based (AID 1583); conditions: polyglutamine-induced caspase-3 activation, cell assay; stronger effect = higher value;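 tested at 10 µM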
# [3] = yeast 75Q aggregation reduction – 75Q-TubU reporter (AID 1593); conditions: Yeast 75Q polyglutamine aggregation reporter
# [4] = restoration of touch response, mutant HTT neurons – whole organism, C. elegans mechanosensory neurons, N-terminal huntingtin (AID 1599); conditions: C. elegans polyQ-huntingtin mechanosensory neurons, stronger effect = higher value
# [5] = blockers of cytochrome c efflux from mitochondria – biochemical, purified mitochondria (AID 1603); conditions: stronger effect = lower value;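 also: mouse liver mitochondria challenged with calcium chloride; signal normalized to the plate average as 100%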
# [6] = polyglutamine aggregate formation blockers (AID 1604); conditions: polyglutamine-induced protein aggregation inhibition assay; stronger effect = higher value; tested at 2.5 µM
# [7] = glutamate transport activators, MN-1 cells, MN-1 cell line (AID 1612); conditions: MN-1 motor neuron cells, stronger effect = higher value;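 also: tested at 1 µM final; 0% = mean of DMSO vehicle wells on each plate; positive means more glutamate uptake than control and negative means less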
# [8] = 75Q-TubH aggregate inhibition, S. cerevisiae, yeast (AID 1616); conditions: S. cerevisiae 75Q-TubH polyglutamine aggregation suppression; stronger effect = higher value
# [9] = growth inhibition, single agents and combos, LFS_MB_1R, cell-based, cisplatin or BGB combos, synergistic combos for chromothripsis tumors (AID 1671452); conditions: LFS_MB_1R medulloblastoma cells, stronger effect = higher value;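 also: cells exposed for 96 hours before readout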
# [10] = growth inhibition, single agents and combos, CRL2098, cell-based, BGB or cisplatin IC20 combos, synergistic combos for chromothripsis tumors (AID 1671454); conditions: CRL2098 osteosarcoma cells, drug combinations, stronger effect = higher value;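 also: cells exposed for 96 h before readout; 0% = vehicle DMSO and 100% = killing by high DMSO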
# [11] = growth inhibition, single agents and combos, HD-MB03, cell-based, BGB or cisplatin IC20 combos, synergistic combos for chromothripsis tumors (AID 1671455; in the data active = inhibition above about 83%;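 also: 0% = vehicle DMSO and 100% = high DMSO as cytotoxic control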); conditions: HD-MB03 medulloblastoma cells, stronger effect = higher value
# [12] = growth inhibition, single agents and combos, UWB1.289, cell-based, BGB or cisplatin combos, synergistic combos for chromothripsis tumors (AID 1671456); conditions: UWB1.289 ovarian carcinoma cells, stronger effect = higher value;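 also: cells exposed to compound for four days; 0% = vehicle DMSO and 100% = killing by high DMSO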
# [13] = growth inhibition, single agents and combos, LFS_MB_2R, cell-based, cisplatin combos, synergistic combos for chromothripsis tumors (AID 1671457); conditions: LFS_MB_2R medulloblastoma cells, stronger effect = higher value;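 also: cells exposed to compound for four days before readout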
# [14] = UWB1.289_BRCA1 ovarian cancer growth, cell-based, BGB or cisplatin combinations (AID 1671459); conditions: UWB1.289 BRCA1 ovarian carcinoma, drug combinations, stronger effect = higher value
# [15] = drug combination toxicity in non-malignant astrocytes – cell-based, BGB or cisplatin IC20 combos, cytotoxicity control for chromothriptic childhood tumor combination screen (AID 1671460); conditions: Human astrocytes, viability inhibition, drug combinations, at 0.5 µM, stronger effect = higher value;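 also: cells exposed to compounds for 96 hours before viability readout; 0% = vehicle and 100% = killing control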
# [16] = CRL1545 cell growth, single agent and combined, cisplatin and BGB IC20 combos (AID 1671464); conditions: CRL1545 osteosarcoma cells, stronger effect = higher value;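 also: cells exposed to compound for 96 hours before readout; 0% = vehicle DMSO and 100% = high DMSO killing control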
# [17] = liver-stage malaria parasite load reduction – cell-based, known kinase inhibitor set, luminescence, hepatoma host viability (AID 624392; call rule not given here;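 also: infected cells incubated roughly two days before readout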); conditions: Plasmodium liver stage in hepatoma cells, luciferase luminescence, concentration not given here; liver cell % of control: measured here: host liver cell viability; parasite % of control: stronger effect = lower value
# [18] = target: ATP-dependent translocase ABCB1 (Homo sapiens) (UniProt P08183); test: P-glycoprotein substrate transport blockade – cell-based (AID 377; in the data active = fluorescence slope change above about 50%); conditions: MDR1-expressing cells, fluorescent substrate accumulation slope; stronger effect = higher value; concentration not given here
# [19] = target: NAD(+) hydrolase SARM1 (Homo sapiens) (UniProt Q6SZW1); test: blocking NAD cleavage by SARM1 SAM-TIR – cell lysate, NAD-Glo luminescence (AID 1508614;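 active = compound whose remaining NAD level is above about 45 nM, limit read from the data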;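 also: higher remaining NAD means stronger inhibition of SARM1 NADase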); conditions: SAM-TIR HEK293T lysate NADase, at 1 µM, stronger effect = higher value
# [20] = measured here: combination with BGB IC40, at 0.05 µM
# [21] = measured here: combination with cisplatin, at 0.5 µM
# [22] = measured here: combination with cisplatin, at 5 µM
# [23] = measured here: combination with BGB at IC20, at 0.5 µM
# [24] = measured here: combination with cisplatin at IC20, at 0.5 µM
# [25] = measured here: combo with BGB at IC20, at 0.5 µM
# [26] = measured here: combo with cisplatin at IC20, at 0.5 µM
# [27] = measured here: inhibition with BGB combination, at 0.05 µM
# [28] = measured here: inhibition with cisplatin combination, at 0.05 µM
# [29] = BGB combination, concentration series, at 5 µM
# [30] = cisplatin combination, concentration series, at 5 µM
# [31] = measured here: combo with BGB IC20
# [32] = measured here: combo with cisplatin IC20
# [33] = measured here: with BGB IC20 combination, at 0.5 µM
# [34] = measured here: with cisplatin IC20 combination, at 0.5 µM
# Mitogen-activated protein kinase 7 (Homo sapiens), sequence (Q13164 whole entry, looked up, the tested form may be a part): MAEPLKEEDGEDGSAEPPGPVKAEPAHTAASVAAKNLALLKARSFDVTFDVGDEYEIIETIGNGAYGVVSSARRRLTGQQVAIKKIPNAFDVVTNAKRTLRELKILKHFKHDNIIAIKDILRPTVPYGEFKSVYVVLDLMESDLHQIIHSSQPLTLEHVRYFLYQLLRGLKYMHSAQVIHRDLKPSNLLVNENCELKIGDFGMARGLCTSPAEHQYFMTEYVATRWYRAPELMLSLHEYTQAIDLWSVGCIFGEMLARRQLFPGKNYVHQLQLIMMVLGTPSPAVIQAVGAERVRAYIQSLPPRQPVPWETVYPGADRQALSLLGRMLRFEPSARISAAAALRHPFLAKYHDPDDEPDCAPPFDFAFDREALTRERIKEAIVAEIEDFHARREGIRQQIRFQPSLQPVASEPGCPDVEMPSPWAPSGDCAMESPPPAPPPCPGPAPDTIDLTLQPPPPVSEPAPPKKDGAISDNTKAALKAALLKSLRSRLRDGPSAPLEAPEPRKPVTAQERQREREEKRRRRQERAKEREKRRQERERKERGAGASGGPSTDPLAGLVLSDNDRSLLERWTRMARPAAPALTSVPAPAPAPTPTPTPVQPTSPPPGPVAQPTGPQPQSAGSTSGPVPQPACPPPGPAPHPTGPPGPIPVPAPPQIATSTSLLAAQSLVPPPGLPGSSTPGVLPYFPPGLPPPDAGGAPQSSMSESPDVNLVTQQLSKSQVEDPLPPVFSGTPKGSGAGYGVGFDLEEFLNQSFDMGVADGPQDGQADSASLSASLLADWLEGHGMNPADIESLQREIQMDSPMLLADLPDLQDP
# NAD(+) hydrolase SARM1 (Homo sapiens), sequence (Q6SZW1 whole entry, looked up): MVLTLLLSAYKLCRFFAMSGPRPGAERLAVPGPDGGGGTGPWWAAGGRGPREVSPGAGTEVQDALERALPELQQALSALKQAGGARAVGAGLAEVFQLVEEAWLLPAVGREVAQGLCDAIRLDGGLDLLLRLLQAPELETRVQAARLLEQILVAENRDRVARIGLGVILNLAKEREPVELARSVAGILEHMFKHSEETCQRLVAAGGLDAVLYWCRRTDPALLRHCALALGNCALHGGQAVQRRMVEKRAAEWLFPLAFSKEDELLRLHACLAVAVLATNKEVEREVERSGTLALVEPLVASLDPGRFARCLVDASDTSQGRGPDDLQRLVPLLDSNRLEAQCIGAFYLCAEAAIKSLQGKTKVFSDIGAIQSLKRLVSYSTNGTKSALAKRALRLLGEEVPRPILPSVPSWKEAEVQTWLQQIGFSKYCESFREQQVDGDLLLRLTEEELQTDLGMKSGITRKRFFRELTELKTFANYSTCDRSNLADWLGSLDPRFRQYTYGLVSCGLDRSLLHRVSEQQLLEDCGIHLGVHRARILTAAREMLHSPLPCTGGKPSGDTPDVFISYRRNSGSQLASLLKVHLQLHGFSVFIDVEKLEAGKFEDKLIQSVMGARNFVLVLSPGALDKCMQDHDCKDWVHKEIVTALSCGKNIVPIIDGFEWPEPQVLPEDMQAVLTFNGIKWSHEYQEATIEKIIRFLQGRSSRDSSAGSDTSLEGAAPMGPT
# ATP-dependent translocase ABCB1 (Homo sapiens), sequence (P08183 whole entry, looked up): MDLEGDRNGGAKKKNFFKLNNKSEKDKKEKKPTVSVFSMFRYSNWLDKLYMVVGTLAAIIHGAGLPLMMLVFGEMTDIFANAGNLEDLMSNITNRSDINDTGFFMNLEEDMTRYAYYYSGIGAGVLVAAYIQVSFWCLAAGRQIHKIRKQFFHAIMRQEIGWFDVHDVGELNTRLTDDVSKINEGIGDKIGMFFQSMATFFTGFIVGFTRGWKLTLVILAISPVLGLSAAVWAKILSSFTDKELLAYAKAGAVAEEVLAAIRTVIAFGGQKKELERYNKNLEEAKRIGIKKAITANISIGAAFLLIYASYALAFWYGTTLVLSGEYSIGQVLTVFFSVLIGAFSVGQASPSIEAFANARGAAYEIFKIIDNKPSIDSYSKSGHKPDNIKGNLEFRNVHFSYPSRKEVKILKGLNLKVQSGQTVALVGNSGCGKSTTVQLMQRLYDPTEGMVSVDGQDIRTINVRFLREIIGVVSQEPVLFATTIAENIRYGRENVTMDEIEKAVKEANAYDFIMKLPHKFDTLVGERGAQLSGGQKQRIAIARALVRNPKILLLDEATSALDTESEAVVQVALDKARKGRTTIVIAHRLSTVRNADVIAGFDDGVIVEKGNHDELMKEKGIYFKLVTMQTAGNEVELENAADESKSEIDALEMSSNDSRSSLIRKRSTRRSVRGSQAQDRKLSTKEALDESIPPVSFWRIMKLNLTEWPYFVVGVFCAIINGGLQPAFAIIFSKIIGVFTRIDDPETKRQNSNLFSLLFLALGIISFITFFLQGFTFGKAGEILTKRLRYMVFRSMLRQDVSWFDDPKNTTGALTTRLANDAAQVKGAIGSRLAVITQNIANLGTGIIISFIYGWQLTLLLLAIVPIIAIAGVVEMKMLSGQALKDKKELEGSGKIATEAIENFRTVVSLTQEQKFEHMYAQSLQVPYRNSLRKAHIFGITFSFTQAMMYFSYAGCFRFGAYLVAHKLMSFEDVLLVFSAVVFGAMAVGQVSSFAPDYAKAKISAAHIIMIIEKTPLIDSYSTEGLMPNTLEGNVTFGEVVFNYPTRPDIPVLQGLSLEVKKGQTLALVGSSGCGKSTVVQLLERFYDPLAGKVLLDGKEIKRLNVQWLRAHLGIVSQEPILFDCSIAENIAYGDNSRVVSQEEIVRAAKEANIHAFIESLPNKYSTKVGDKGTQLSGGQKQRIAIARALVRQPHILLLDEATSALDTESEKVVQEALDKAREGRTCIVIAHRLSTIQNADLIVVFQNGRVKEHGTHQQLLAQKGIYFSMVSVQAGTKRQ
smiles,measurement,setting,value
CCSC(=N)N,luciferase signal,[1],16 AU (inactive)
N.N.O=C(O)C1(C(=O)O)CCC1.[Pt],inhibition,[2],-4.65%
same,score,[3],1.14
same,rescue above control,[4],12.6
same,cytochrome c release ratio,[5],0.66
same,inhibition of aggregation,[6],37.7%
same,glutamate uptake change,[7],-9.42%
same,aggregation suppression score,[8],1.13
same,inhibition,[9]; at 0.5 µM,-35.7% (inactive) and -31.6% (inactive)
same,inhibition,[9]; [20],-53% and -34.9%
same,inhibition,[9]; [21],-6.08% and -36.3%
same,inhibition,[9]; [22],-14.9% and -37.2%
same,inhibition,[10]; at 0.5 µM,-63.4% (inactive) and -87.5% (inactive)
same,inhibition,[10]; [23],-18.4% and -56.5%
same,inhibition,[10]; [24],-78.6% and -134%
same,inhibition,[11]; at 0.5 µM,-1.12% (inactive) and -17.2% (inactive)
same,inhibition,[11]; [25],0.288% and -20.6%
same,inhibition,[11]; [26],4.09% and -19.6%
same,inhibition,[12]; at 0.5 µM,-2.74% (inactive) and -5.32% (inactive)
same,inhibition,[12]; [27],42.2% and -5.66%
same,inhibition,[12]; [28],-17.5% and -30.7%
same,inhibition,[13]; at 0.5 µM,-25.7% (inactive) and -8.57% (inactive)
same,inhibition,[13]; [21],-29.8% and -25.9%
same,inhibition,[13]; [22],-19% and -16.7%
same,inhibition,[14]; [29],2.03% and 5.93%
same,inhibition,[14]; at 0.5 µM,-15.7% (inactive) and -7.62% (inactive)
same,inhibition,[14]; [30],29.9% and 24.6%
same,inhibition,[15],-6.9% (inactive) and 14.2% (inactive)
same,inhibition,[15]; [31],-5.7% and 11.6%
same,inhibition,[15]; [32],-6.14% and 19.2%
same,inhibition,[16]; at 0.5 µM,-31.3% (inactive) and -52.7% (inactive)
same,inhibition,[16]; [33],-4.25% and -43.2%
same,inhibition,[16]; [34],-44.9% and -60%
same,inhibition,"[16]; single agent, at 0.05 µM",-23.7% and -50.6%
same,inhibition,"[16]; single agent, at 5 µM",3.56% and 6.67%
Cn1cc(C2=C(c3ccc(Cl)cc3Cl)C(=O)NC2=O)c2ccccc21,liver cell % of control,[17],105% and 92.9% and 90.2%
same,parasite % of control,[17],19.2% (inactive) and 24.2% (inactive) and 47.4% (inactive)
Brc1c(Br)c(Br)c2n[nH]nc2c1Br,liver cell % of control,[17],96.1%
same,parasite % of control,[17],91.6% (inactive)
O=C(Nc1ccncc1)c1cc([N+](=O)[O-])ccc1Cl,inhibition,[9]; at 0.5 µM,-23.9% (inactive)
same,inhibition,[9]; [20],-37.5%
same,inhibition,[9]; [21],-9.6%
same,inhibition,[9]; [22],54.5%
same,inhibition,[10]; at 0.5 µM,-65.5% (inactive)
same,inhibition,[10]; [23],-72.7%
same,inhibition,[10]; [24],-82.6%
same,inhibition,[11]; at 0.5 µM,-11.5% (inactive)
same,inhibition,[11]; [25],-10.4%
same,inhibition,[11]; [26],-13.5%
same,inhibition,[12]; at 0.5 µM,-6.23% (inactive)
same,inhibition,[12]; [27],-27.4%
same,inhibition,[12]; [28],-17%
same,inhibition,[13]; at 0.5 µM,-23.4% (inactive)
same,inhibition,[13]; [21],-14.6%
same,inhibition,[13]; [22],-37.5%
same,inhibition,[14]; [29],-19.1%
same,inhibition,[14]; at 0.5 µM,-17.7% (inactive)
same,inhibition,[14]; [30],-9.35%
same,inhibition,[15],-9.91% (inactive)
same,inhibition,[15]; [31],0.843%
same,inhibition,[15]; [32],-18.4%
same,inhibition,[16]; at 0.5 µM,6.35% (inactive)
same,inhibition,[16]; [33],-12.9%
same,inhibition,[16]; [34],14.6%
same,inhibition,"[16]; single agent, at 0.05 µM",-34.7%
same,inhibition,"[16]; single agent, at 5 µM",-4.08%
CN1CCc2cccc3c2[C@H]1Cc1ccc(O)c(O)c1-3,fluorescence slope change,[18],65.8% (active)
same,remaining NAD,[19],53 nM (active)
same,luciferase signal,[1],48 AU (inactive)
